For this experiment, the system named is VDR:RXRa (NR concentration 270 nM, RXRa partner concentration 90 nM). As to the kind of experiment: PBM binding z-score (relative to random genomic background probes); higher = stronger binding; sequences stand for … in GC…GCGATTGACAGCGTAGAATGAAGG
On the procedure:
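Protein-binding microarray (Agilent 4x180K custom design, double-stranded 60-nt probes: 5' GC cap, 34-nt variable region, 24-nt constant primer region; full probe sequence given). Purified or IVT nuclear receptor:RXRα heterodimers (3:1 NR:RXRα, mostly 270:90 nM) or homodimers were incubated for 1 h in PBS with 2% milk and no ligand, then detected with Alexa488 antibodies. Fluorescence from o1-orientation probes (~5 replicates averaged) was converted to z-scores against 500 random hg19 background probes. Variable regions are seed direct-repeat (DR0–DR5) sites, all their single-nucleotide variants and half-site ablations.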
The sequence GTACCAAGGTGAACAGGTCGTTGATGAGTAGGCG registered a PBM binding z-score of 1.15.

TCTCGTTGGTCACGGAGGTCACACACGACGGGTA: the PBM binding z-score is 5.96.

As for GGAACGAGGGCAAAGTTGATTGCATCTGTCGACG, the PBM binding z-score came to 1.34.

Sequence ATCGAAAGGTCGTGAGGTGATTATACAGAAAGGC gave a PBM binding z-score of 3.61.

Regarding TCTGCTAGGTCAGTTAGTCAGCTAACGAGCTGCC, the PBM binding z-score was -0.204.

On to GCTGCTAGGTCGGGTTGGTCAGCTAACGGGTACG, for which the PBM binding z-score was -0.0515.

CGTCCAAGGTCAATGCTAGGTCAGTGGAAGCATT came in with a PBM binding z-score of 4.77.

As to TCATATAGGTAAAAGGTGAAGGTCGGTGTGGTAA, the PBM binding z-score amounted to 1.92.

CCTGATAGGTCATGGTCAGCTAATCTACAGTATG: the PBM binding z-score was found to be 2.95.

With TCATATAGGTAAATGCTAGGTGAAGGTCCGATCT, the PBM binding z-score was determined as 0.873.

Turning to ACTCGCAGGCCAAGTTTGGGTCACTCAAACAAAG, the PBM binding z-score stood at 0.787.

Take TGTCGGAGGACACGAAGGTCAGAGCTTTCCAGAG: the PBM binding z-score amounted to 2.42.

GCTAGTTGGTCAGTAAAAGGTCACACTCCGGTCG returned a PBM binding z-score of 3.76.

In the case of TCTGCTAGGTCAACGATGGTCACCTAATCTGCTA, the PBM binding z-score was found to be 2.19.

For the sequence ATATGTAGGTTATCGGGTAATTCAGTTTGCGCAT, the PBM binding z-score worked out at 1.54.

In the case of CGTCCATGGTCAGAGAGGTCAGTGAATGCCGAGT, the PBM binding z-score was 4.63.

TTTTGTAGATCAGCAGGTTAAGAAAGCTGGCCAA displayed a PBM binding z-score of 0.0929.

Regarding AATACCGGGTCACTAGGCCAGAGTAGGTACGAAT, the PBM binding z-score amounted to 3.03.

In turn, ATCTCTAGGTAACCAAGTTCTGTGAATGCCGAAC had a PBM binding z-score of 0.866.

GGAACGAGGGCATTCGAATTGATAGCATGGCGAT gave a PBM binding z-score of 1.13.

CTCGAAAGGTGGGTTGAGGTGAGTATACGGATAA: the PBM binding z-score stood at 0.817.

On to AGAACGAGGTTATACGTAGATCAGGGAAGAAAGT, for which the PBM binding z-score was 1.08.

For the sequence TATACAGGGTCCAAGGCCAGAGTACGAATGTCGA, the PBM binding z-score was determined as 0.821.

As to CCGAGCAGGCCAGGGTCACTCAAGCATTTCGCTT, the PBM binding z-score came out at 2.6.

Sequence GCATATAGGTAATACAAGGTGAAAGTACGATTGT returned a PBM binding z-score of 0.62.

In the case of ACTAGTTGGTCAGCTGAGGTCACACGCAATTCGG, the PBM binding z-score was 4.46.

In turn, TCGAGTAGGTTAGTCGGTGCATTCAGCCAACATA registered a PBM binding z-score of 3.31.

Consider TCTTGTAGATCAATAGACGTTAAGAAAGTGCGCT, for which the PBM binding z-score amounted to 0.326.

CCTACTGGGCCAAAAAGGTCATAGATGCCGATAA displayed a PBM binding z-score of 4.4.

With GCTAGCAGGCCATTTGGGTCACCCAATGACGGGC, the PBM binding z-score worked out at 1.07.

With TTACCAAGGTTAGCTGAGGTCGTTGATCCAACTC, the PBM binding z-score was 5.09.

As to CCTAGGAGGACAGAAGGTCAGAGCTGTCCGCTTT, the PBM binding z-score worked out at 1.09.

The sequence GCATCTAGGTAATACAAGGTGAAAGTCCGATTGT came in with a PBM binding z-score of 0.32.

With GTACCAAGGTGAATAGTTCGTTGATGAGTAGGCG, the PBM binding z-score came out at 0.251.

CCTAGTTGGTCAAGGTCACACAGGCTATAGGTAC had a PBM binding z-score of 4.72.

On to TCTGCTAGGTCAGTTGGTCAGCAAACGAGCTGCC, for which the PBM binding z-score is 0.276.

Regarding TCTGCTAGGTCAGTTGGTCAGCTCACGAGCTGCC, the PBM binding z-score turned out to be 0.484.

As for CTAACAAGGTGAACAAGGTCGTTGATTACTATTC, the PBM binding z-score turned out to be 6.27.

In turn, TCTAGTTGGTCAAAGGACACACACTCGAAATGCG had a PBM binding z-score of 1.05.

As to TCGAGTAGGTTAGTCGGGGCAATCAGCCAACATA, the PBM binding z-score turned out to be 1.05.

The values are drawn from the supplement of paper PMC6555819.
